# Laboratory results as given in PubChem BioAssay (NCATS).
# Inconclusive results are not listed. A call without a number means that no potency is given here. The source made the active and inactive calls. Calls follow the shape of the dose curve; as a rule, active = well fitted cell-killing curve with a large enough effect; inconclusive = small, poorly fitted or top-dose-only effect; inactive = flat fitted curve, though single readings scatter.
# Assay: Cell Viability - LYMP1-003 - Assay at 40 hr (AID 964); also: nearly all actives have a fitted effect of over 60% in size
# Details: LYMP1-003 lymphoblastoid viability; series mostly up to 92.2 µM
# Source text: NIH Chemical Genomics Center [NCGC]
# NIH Molecular Libraries Screening Centers Network [MLSCN]
# National Institutes of Environmental Health Sciences [NIEHS]
# National Toxicology Program [NTP]
# We have developed a 1536-well cell-based assay for quantitative high throughput screening (qHTS) against a number of cell lines to determine in vitro cytotoxicity of small molecules. This particular assay uses a human lymphoblastoid cell line (LYMP1-003) purchased from Coriell Institute for Medical Research.
# NCGC Assay Protocol Summary:
# The CellTiter-Glo luminescent cell viability assay (Promega) is a homogeneous method to measure the number of viable cells in culture. The end point readout of this assay is based on quantitation of intracellular ATP, an indicator of metabolic activity, using the luciferase reaction. Luciferase catalyzes the oxidation of beetle Luciferin to oxyluciferin and light in the presence of ATP. The luminescent signal is proportional to amount of ATP present.
# Using the CellTiter-Glo luminescent cell viability assay, the amount of cellular ATP was measured in the lymphoblastoid cell line with complete culture medium following compound treatment for 40 hours. The assay was performed in opaque white Kalypsys 1536-well plates. In the screen, tetraoctylammonium bromide was used as positive control. Library compounds were measured for their ability to cause acute toxicity in the cell line, as reflected by a decrease in intracellular ATP levels, in a concentration-dependent manner. […] AC50 values were determined from concentration-response data modeled with the standard Hill equation.
# qHTS protocol for CellTiter Glo lymphoblastoid cellular assay
# [Step] [Parameter] [Value] [Description]
# 1. Reagent; 5 uL; 2500 lymphoblastoid cells/well
# 2. Time; 5 hr; 37 C incubation
# 4. Controls; 23 nL; Tetraoctylammonium bromide 6.4pM to 92 uM
# 5. Time; 40 hr; 37 C incubation
# 6. Reagent; 5 uL; CellTiter Glo reagent
# 7. Time; 30 min; Room Temperature
# 8. Detection; Luminescence; Viewlux plate reader
# Keywords: cell viability, cytotoxicity, lymphoblastoid cell line, luminescence, NTPHTS, NTPHTS_NCGC, NIEHS, DSSTox, MLSMR, MLSCN, NIH Roadmap, qHTS, NCGC
row,Structure (SMILES),Potency
1,C=CC(=O)OCC(CC)CCCC (stereo not given),inactive
2,ClC(Cl)c1ccccc1,inactive
3,O=[N+]([O-])c1ccccc1O,inactive
4,CCC[N+](=O)[O-],inactive
5,CN(C)c1ccccc1,inactive
6,CN(C)c1ccc(N(C)C)cc1,inactive
7,CC(C#N)CCC#N (stereo not given),inactive
8,C[N+](=O)[O-],inactive
9,CC12CC1(C)C(=O)N(c1cc(Cl)cc(Cl)c1)C2=O (stereo not given),inactive
10,CCNCC,inactive
11,N#CCCCCC#N,inactive
12,CC(C)CON=O,inactive
13,CC(C)C#N,inactive
14,CC(C)OS(C)(=O)=O,inactive
15,O=C(O)C(Cl)Br (stereo not given),inactive
16,Nc1ccc2ccccc2c1,inactive
17,OCCCCO,inactive
18,ClC(Cl)Br,inactive
19,ClCc1ccccc1,inactive
20,Cc1ccc(OP(=O)(Oc2ccc(C)cc2)Oc2ccc(C)cc2)cc1,inactive

row,Structure (SMILES),Potency
1,O=P(OCCCl)(OCCCl)OCCCl,inactive
2,CCCCC(=O)Cl,inactive
3,BrCC(Br)(Br)Br,inactive
4,Nc1ccc([N+](=O)[O-])cc1[N+](=O)[O-],inactive
5,C=CCO,inactive
6,CCC(Cl)[N+](=O)[O-] (stereo not given),inactive
7,CCN(N=O)C(N)=O,inactive
8,CCCCCCCCCCCOC(=O)c1ccccc1C(=O)OCCCCCCCCCCC,inactive
9,ClCCOCOCCCl,inactive
10,CN(C)C(=O)Nc1cccc(C(F)(F)F)c1,inactive
11,CCCCOCC1CO1 (stereo not given),inactive
12,Oc1cccc(Cl)c1,inactive
13,c1ccoc1,inactive
14,FC(Cl)(Cl)Cl,inactive
15,O=C(O)c1cccc(Cl)c1,inactive
16,Cc1ccc(N)cc1C,inactive
17,ClC(Cl)(Cl)C(Cl)(Cl)Cl,inactive
18,CCOP(=S)(OCC)Oc1nc(Cl)c(Cl)cc1Cl,inactive
19,O=C(O)C(Br)Br,inactive
20,CCC#N,inactive
